Article PMC10726135, “HNF4α isoforms regulate the circadian balance between carbohydrate and lipid metabolism in the liver”
In all, about 18,000 sequences were measured (“log2 normalized intensity”: median about 0.36, highest 2% from about 7.3 on). The full list was thinned out, with the highest values kept by preference.

Biological target: T1, HNF4alpha8 (COS-7 nuclear extract) (Homo sapiens, UniProt P41235-5 1-452)
T1 sequence: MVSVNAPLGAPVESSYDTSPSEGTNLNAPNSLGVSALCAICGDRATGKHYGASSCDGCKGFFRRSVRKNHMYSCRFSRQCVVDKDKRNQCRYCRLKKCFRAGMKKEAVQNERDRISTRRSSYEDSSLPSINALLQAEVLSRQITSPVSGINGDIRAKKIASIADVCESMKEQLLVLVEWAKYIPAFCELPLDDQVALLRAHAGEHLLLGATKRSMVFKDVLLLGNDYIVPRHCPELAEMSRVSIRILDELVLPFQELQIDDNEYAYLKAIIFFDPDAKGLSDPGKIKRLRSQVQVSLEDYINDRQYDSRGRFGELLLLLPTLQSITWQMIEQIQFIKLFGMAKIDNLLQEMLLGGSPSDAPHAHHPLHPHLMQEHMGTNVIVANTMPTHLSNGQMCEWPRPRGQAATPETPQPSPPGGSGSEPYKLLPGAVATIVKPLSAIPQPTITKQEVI
Test: protein-binding microarray; COS-7 nuclear extract on double-stranded Agilent 4x180k PBM; binding buffer, salt, pH and temperature not given in the material; high values mean tight binding
Settings: chain copies: 2; label: 3' end of strand 1 on the slide; dsDNA, one strand shown
How it was run: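 Binding signal was defined as the normalized, background-corrected gProcessedSignal reported by Agilent software. It came from nuclear extracts of COS-7 cells transiently transfected with a human HNF4α isoform expression vector, applied to a custom Agilent SurePrint G3 4x180k array. That array held ~44,000 test sequences in quadruplicate as double-stranded ~60-nt oligonucleotides, and bound HNF4α was imaged at 2-µm resolution on an Agilent G2565CA scanner.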

Row | Sequence | binding signal [log2 normalized intensity]
1 | GCCAAGGGCAGTGTTTGCCCAGCTTGAATCGCCTAGGGAGATTAGAGTATCGGTCGA | -0.771
2 | TCTTTGCACTTGATGTTCCCCCTCCCTGGAGCCTAGGGAGATTAGAGTATCGGTCGA | 4.84
3 | ACTTTAACCTTTAGATTACTAGGAATTGATGCCTAGGGAGATTAGAGTATCGGTCGA | 1.53
4 | GAACAAAGGTTGGTGTGAACCAGGGTTAAGGCCTAGGGAGATTAGAGTATCGGTCGA | 1.59
5 | ACCGTAAATGCATTATTGCACTGTGCTTTGGCCTAGGGAGATTAGAGTATCGGTCGA | 1.3
6 | TTCAAAGGACAGACTTTGGACCTGGCCCTCGCCTAGGGAGATTAGAGTATCGGTCGA | 6.56
7 | GGAGGACTTTGGAATGGCAGTGCTTGTCCAGCCTAGGGAGATTAGAGTATCGGTCGA | 2.52
8 | CTCTAACCACTTTGAAATAGTGACCTCTGCGCCTAGGGAGATTAGAGTATCGGTCGA | 5.01
9 | GTGACCTTTGACCTCAGAGAGCCGGAAACTGCCTAGGGAGATTAGAGTATCGGTCGA | 8.02
10 | GGTCAAAGTACATCCCCTAAAACATCAAATGCCTAGGGAGATTAGAGTATCGGTCGA | 3.45
11 | GGACCTGAGGCTTTTGAGTCAATAATGGACGCCTAGGGAGATTAGAGTATCGGTCGA | 1.38
12 | GGTGATGTGAACCTCGATCCCTGGCTAAGGGCCTAGGGAGATTAGAGTATCGGTCGA | 2.38
13 | AACATCATAGAGTGTACTTATGCAGACCTGGCCTAGGGAGATTAGAGTATCGGTCGA | 0.968
14 | ATGACCCAAACTTCACAAAAATGAGTGCAAGCCTAGGGAGATTAGAGTATCGGTCGA | -0.806
15 | TTTATAATCCTAGCTTGGTTTTTCTGGGACGCCTAGGGAGATTAGAGTATCGGTCGA | 0.942
16 | CACTGTCTCAGGGTCCACATTCCAGGAATAGCCTAGGGAGATTAGAGTATCGGTCGA | 2.44
17 | CTTGAGTCCAGGAGTGCAAAGCTGCTATGAGCCTAGGGAGATTAGAGTATCGGTCGA | -0.723
18 | ACCCCTCCACTGGACAGCAGCTACATAAGGGCCTAGGGAGATTAGAGTATCGGTCGA | 1.83
19 | CAATCCCATGACCTTTGTACTAATGATTTGGCCTAGGGAGATTAGAGTATCGGTCGA | 6.73
20 | CAATGACCTTTGACCCTTCTCTGGGAGAAAGCCTAGGGAGATTAGAGTATCGGTCGA | 8.44
21 | CTCATGTGGTCCTAAAATTGACCTTTGATCGCCTAGGGAGATTAGAGTATCGGTCGA | 11
22 | ACATTTTTATCCTTTTTTGAAGGTTAAAGTGCCTAGGGAGATTAGAGTATCGGTCGA | 3

Row | Sequence | binding signal [log2 normalized intensity]
23 | TTGGACTTTGACCTCCAAAATTATAAGTCAGCCTAGGGAGATTAGAGTATCGGTCGA | 8.58
24 | AATCAAACTGAACTTTGAAACAAGCCCATCGCCTAGGGAGATTAGAGTATCGGTCGA | 3.87
25 | CCTTTGAGATAGCTATGATTATCCTTATCTGCCTAGGGAGATTAGAGTATCGGTCGA | -0.293
26 | GTGTGGGACTTTGGTCTGCTGAGTCTCATGGCCTAGGGAGATTAGAGTATCGGTCGA | 2.52
27 | TACTTAGTGTTTTATGTGTATTTACTTATTGCCTAGGGAGATTAGAGTATCGGTCGA | 1.74
28 | TTACCCTGCAGTGTGACCTTTGCCTTCTTGGCCTAGGGAGATTAGAGTATCGGTCGA | 8.09
29 | GCAATGTGGACTTTGTCCTGTGGGCTGTAAGCCTAGGGAGATTAGAGTATCGGTCGA | 8.03
30 | GTGCTTGGACCTGCTCTGTTTTCTTTCGGTGCCTAGGGAGATTAGAGTATCGGTCGA | 1.24
31 | CAAGCTGACAAACATGTATCAGTGATAGACGCCTAGGGAGATTAGAGTATCGGTCGA | -0.0274
32 | AATCAACCTTTGATCGTTTGCATGCAGGGCGCCTAGGGAGATTAGAGTATCGGTCGA | 3.98
33 | CTAGGCAATCCCATGACCTTTGTACTAATGGCCTAGGGAGATTAGAGTATCGGTCGA | 8.3
34 | ATCAGAGCAAAGTTCAATTTCCAACAAATGGCCTAGGGAGATTAGAGTATCGGTCGA | 3.74
35 | ATCCACCCATCCAAAGGTCAGCAATCTCAAGCCTAGGGAGATTAGAGTATCGGTCGA | 3.45
36 | AAGAGACTTTGCCCTTTTTTTCTCTCCCCTGCCTAGGGAGATTAGAGTATCGGTCGA | 3.92
37 | TAGCCTTATCTCAGATGAGACTTTGGACTTGCCTAGGGAGATTAGAGTATCGGTCGA | 8.64
38 | CTGACCTCAAGTGACCTTTGACCTCTGGCCGCCTAGGGAGATTAGAGTATCGGTCGA | 11.2
39 | TATTCAGTCCCCCATCCCAGAGGTCAAACTGCCTAGGGAGATTAGAGTATCGGTCGA | 5.57
40 | TTGCCCTTCTTGGATGCCCTTCCCTAACCCGCCTAGGGAGATTAGAGTATCGGTCGA | 3.04
41 | CAGCTGTTATCTCTTTTGTGATAGAATGAAGCCTAGGGAGATTAGAGTATCGGTCGA | 1.89
42 | TGGCACTGAAGAATGTCTAAATCTGAAGGAGCCTAGGGAGATTAGAGTATCGGTCGA | -0.983
43 | ATGACCTTTACCCCCATTTGGTAATGGGCCGCCTAGGGAGATTAGAGTATCGGTCGA | 5.46
44 | ATTCATTCCCTAAGATTCTGGTCAAAGGTCGCCTAGGGAGATTAGAGTATCGGTCGA | 7.83

Row | Sequence | binding signal [log2 normalized intensity]
45 | GCCAGGCAGGACAGTTTTGTGTGTTTAATGGCCTAGGGAGATTAGAGTATCGGTCGA | 0.878
46 | TCCTTCAGCGTGAACTTTGACATGAGAGAAGCCTAGGGAGATTAGAGTATCGGTCGA | 4.21
47 | ATGGGATGACCTTTGAGCAATAGGAAATGGGCCTAGGGAGATTAGAGTATCGGTCGA | 4.79
48 | GGGCCCAGGGTTCTCTGTGACCTTTGGAAGGCCTAGGGAGATTAGAGTATCGGTCGA | 9.36
49 | TGGGGTCTCGCTGCTTCGGCCTTTGACCTCGCCTAGGGAGATTAGAGTATCGGTCGA | 8.46
50 | TATCTGGTTCAAAGGTCATTTCTGCTTGCAGCCTAGGGAGATTAGAGTATCGGTCGA | 6.43
51 | TTACTCATGTGGTCCTAAGACTAACCTTTGGCCTAGGGAGATTAGAGTATCGGTCGA | 4.06
52 | TGGAATCCAAAGTATTTTCTGTCTAGGTGCGCCTAGGGAGATTAGAGTATCGGTCGA | 0.637
53 | TGTTTTTTGCCCTTTGTACCCACACACACCGCCTAGGGAGATTAGAGTATCGGTCGA | 7.36
54 | GACTGTCTTAGGAAAGAACAGGTCAAAGGTGCCTAGGGAGATTAGAGTATCGGTCGA | 5.06
55 | AAACAGAGGCTGAAATGGTTACAAAGGTCAGCCTAGGGAGATTAGAGTATCGGTCGA | 5.42
56 | GACATAACACAGGTGACCTTTGCTCCGGTTGCCTAGGGAGATTAGAGTATCGGTCGA | 7.92
57 | TGAGCCATCCTGAACAAATGTACTGGATATGCCTAGGGAGATTAGAGTATCGGTCGA | -0.391
58 | GAAACTTATTGTGAACTGGAGCAAAGGTCAGCCTAGGGAGATTAGAGTATCGGTCGA | 5.97
59 | TTCCTCCCTTGGAATGTGACCTTAGACCCCGCCTAGGGAGATTAGAGTATCGGTCGA | 8.83
60 | CACCTCTGCTTATCTCAACTGATTTACCTCGCCTAGGGAGATTAGAGTATCGGTCGA | 0.918
61 | TCATTGATGAGTGACCTTTGACCTCAGAGAGCCTAGGGAGATTAGAGTATCGGTCGA | 10.5
62 | AGAGGACAGAAGAAGGAAAAGGCCTGACCTGCCTAGGGAGATTAGAGTATCGGTCGA | 1.07
63 | AACTGACACTTGTTTGAATTGTGATAATAAGCCTAGGGAGATTAGAGTATCGGTCGA | 1.04
64 | CAGAGAGAAGCCACTGCGACCTTTGCCCTCGCCTAGGGAGATTAGAGTATCGGTCGA | 10
65 | AAGGACAAAGGTCATGTTTTCAAACAATGAGCCTAGGGAGATTAGAGTATCGGTCGA | 5.49
66 | TGCACATTCCCTCCAGCAGGGGATGCCCTTGCCTAGGGAGATTAGAGTATCGGTCGA | 2.84

Row | Sequence | binding signal [log2 normalized intensity]
67 | AGCTCGCTCAGCTGGTTGCCCCTTTGACCCGCCTAGGGAGATTAGAGTATCGGTCGA | 8.48
68 | ATTCTCTTATCTACTTTAAGATTTGACCCTGCCTAGGGAGATTAGAGTATCGGTCGA | 5.76
69 | AGGTCGCAAGCACTGGCTCTGGGGTCAAAGGCCTAGGGAGATTAGAGTATCGGTCGA | 4.08
70 | TATCCAATAAAACACTATCTTCTTTCAGTGGCCTAGGGAGATTAGAGTATCGGTCGA | 0.405
71 | GGCCGTGAAGCCGTCCTGTCCTGGACTTTCGCCTAGGGAGATTAGAGTATCGGTCGA | 4.47
72 | ATGCACGTGCTCCAGGAGGGGAGGAGGGTCGCCTAGGGAGATTAGAGTATCGGTCGA | 3.4
73 | CATCTGAACTCTTCATGGACTCCTCTTATCGCCTAGGGAGATTAGAGTATCGGTCGA | 2.06
74 | CTGACCTTTGCCCCCAGCCTCTCACAGTAGGCCTAGGGAGATTAGAGTATCGGTCGA | 7.53
75 | GTACCTTGACCTTCTCTGTTAACCCTTTGCGCCTAGGGAGATTAGAGTATCGGTCGA | 4.52
76 | AACCTTTGCCCCAGCTGTCACCCAGCCAGAGCCTAGGGAGATTAGAGTATCGGTCGA | 4.16
77 | TCTTCAAGGAGGTGAACTTTGAGACTATCCGCCTAGGGAGATTAGAGTATCGGTCGA | 5.2
78 | GGGGCCCCATCGACCTTTGCTCCCGACTCTGCCTAGGGAGATTAGAGTATCGGTCGA | 8.88
79 | CCCTTGGAATGTGACCTTAGACCCCTGAATGCCTAGGGAGATTAGAGTATCGGTCGA | 6.49
80 | CCTGCATATCCTGACTGCTGACCTTTAAGCGCCTAGGGAGATTAGAGTATCGGTCGA | 5.56
81 | CTAATGGAGAGGATGGGGACAAAGGTCAAGGCCTAGGGAGATTAGAGTATCGGTCGA | 8.12
82 | ATGTGGTCCTAAGACTAACCTTTGACCATCGCCTAGGGAGATTAGAGTATCGGTCGA | 8.15
83 | ATGGTGACCATGTGATGTGAAGAGTGTGGAGCCTAGGGAGATTAGAGTATCGGTCGA | 1.31
84 | TTTTCAATCTTATTTTTACTATGTGGCATTGCCTAGGGAGATTAGAGTATCGGTCGA | 1.35
85 | GTAACCTTTGCCCCCCAAGTTGAAGCCATCGCCTAGGGAGATTAGAGTATCGGTCGA | 5.74
